In the OligoGym collection:

The sequences below were run against TBX10 (assay: pooled miR-30 sensor sort-seq; sequence = guide strand). Details: shRNA.
Note: reference of the scale not given here.

| Sequence | sensor-assay potency score (higher = more potent) |
| --- | --- |
| ATACCTGTATCTCTTGTCGTCC | -0.36 |
| TTCTGATAGGCTGTCACTGCTG | -0.605 |
| TTCATCTCCAGCTGAACTGTCA | -0.543 |
| TGGAGGTGGAAGCTGAAGCTTT | -1.2 |
| TCACTCTGGACACACGTGGGTT | -1.06 |
| TTGTTGGGGTCTTTCTCCCTGT | -0.814 |
| TAGCGCTCACTGTCCTTGCGTG | -0.517 |
| TATGGTGCTGGTCGGGTCCTTG | -1.11 |
| TTGGTGACGATCATCTCAGTGC | -0.282 |
| TCCAGCTGAACTGTCACTCTGG | -0.454 |
| TATCTCTTGTCGTCCAGGGGGA | -0.47 |
| TTGCTGGCGATTTTCAGCTGGG | -0.663 |

The sequences below were run against TBX15 in the same assay as above. Details: shRNA.

| Sequence | sensor-assay potency score (higher = more potent) |
| --- | --- |
| TACACAGACAAATTCTTGGTGA | 0.47 |
| TTTTAATCTGGTAATCTGCTGA | 0.443 |
| TAGGCTTCCATCTTGCTGTTGC | 0.42 |
| TTGATCATCCAACTCATTGTTG | -0.489 |
| TTTCGGTCAATTTTTAATCTGG | -0.172 |
| TTAATCTGGTAATCTGCTGATT | -0.87 |
| TTGTACACAGACAAATTCTTGG | -0.17 |
| TGTCTTTCCACTCTCATCCATT | -1.03 |
| TTCAGTTCCAATATCATGGAAC | -0.282 |
| TTGCTATGTAGTACTGCTGATG | -1.07 |
| TTAGATTACACAGCTGGCTTTC | -0.575 |
